From PubChem BioAssay AID624330 (Southern Research Specialized Biocontainment Screening …, 2012)
In all, about 340,000 compounds went through this assay and about 2,100 (0.62%) were called active.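 Rule for the calls: active = first-screen hits whose inhibition reached a set limit at any dose in the follow-up dose series; inconclusive = inhibition above the set first-screen limit but never retested; inactive = the rest.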 A selection follows. Potency and affinity values are given separately. Square brackets hold non-standard residues; d marks the D form. Peptide text beside a SMILES is read from it. * marks the point of attachment. ξ: configuration not given here. Cbz = O=C(OCc1ccccc1)*; ξP = O=C(O)C1CCCN1

molecular target: Rac GTPase-activating protein 1 (Homo sapiens) (UniProt Q9H0H5); assay: MgcRacGAP GTPase-activating activity inhibitors, confirmation, biochemical, ADP Hunter fluorescence, primary and confirmatory (AID 624330); settings: MgcRacGAP-stimulated Rac1 GTP hydrolysis, at 30 µM, hits give high values, GST-tagged Rac1 F28L mutant substrate;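 note: fluorescence reports GDP produced by GAP-driven GTP hydrolysis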
Sequence (Q9H0H5 whole entry, looked up): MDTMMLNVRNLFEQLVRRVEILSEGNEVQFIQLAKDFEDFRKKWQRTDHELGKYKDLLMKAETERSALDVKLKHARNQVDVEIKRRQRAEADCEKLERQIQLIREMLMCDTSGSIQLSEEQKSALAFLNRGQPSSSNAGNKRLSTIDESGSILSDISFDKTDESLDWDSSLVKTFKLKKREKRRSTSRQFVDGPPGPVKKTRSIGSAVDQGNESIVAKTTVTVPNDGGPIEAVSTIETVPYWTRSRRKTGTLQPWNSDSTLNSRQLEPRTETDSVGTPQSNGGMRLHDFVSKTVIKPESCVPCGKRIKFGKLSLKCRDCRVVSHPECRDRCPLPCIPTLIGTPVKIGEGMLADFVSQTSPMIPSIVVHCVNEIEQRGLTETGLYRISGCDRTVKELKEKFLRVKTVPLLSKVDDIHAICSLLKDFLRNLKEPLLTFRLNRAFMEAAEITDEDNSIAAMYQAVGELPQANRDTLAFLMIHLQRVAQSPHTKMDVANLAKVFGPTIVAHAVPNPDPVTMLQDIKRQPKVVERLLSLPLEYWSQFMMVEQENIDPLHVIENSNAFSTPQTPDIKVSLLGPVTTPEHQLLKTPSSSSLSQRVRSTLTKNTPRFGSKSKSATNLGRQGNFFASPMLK

inhibition, inactive:
CC1(C)CC(=O)C(C=NCCN2CCN(C(=O)c3ccc(F)cc3)CC2)=C(O)C1 0.28%
COc1ccccc1CN1CC(C(=O)NCc2nccn2C)CCC1=O (centres undefined) 10.1%
COC(=O)[C@@]12CCCN1[C@H](c1ccc(-c3ccccc3)cc1)[C@H]1C(=O)N(C)C(=O)[C@H]12 8.21%
COc1ccc(CCNC(=O)Cn2ccc3c(OC)cccc3c2=O)cc1OC 8.24%
CCOC(=O)C1=C(COC(=O)/C=C/c2cccc(Br)c2)NC(=O)NC1C (centres undefined) 2.35%
Cc1cccc(C)c1-n1nnnc1C1(Nc2ccccc2)CCCCC1 8.6%
CN(C(=O)c1ccc(NC(=O)Cc2cccc(NC(=O)C3CCCN(C(=O)C4CCCC4)C3)c2)cc1)C1CCCC1 (centres undefined) 8.78%
COc1ccc(NC2CCCN(C(=O)c3cccnc3)C2)cc1 (centres undefined) 26.2%
COc1ccc(C(=O)N2CCCC(Nc3ccc(C(C)C)cc3)C2)c(OC)n1 (centres undefined) 2.96%
Cc1ccc(C(=O)N2CCCC(Nc3ccc(C(C)C)cc3)C2)cn1 (centres undefined) 7.62%
COc1ccc(OCC(=O)N2CCCC(Nc3ccc(C)c(C)c3)C2)cc1 (centres undefined) 14.3%
CC(=O)c1ccc(OCC(=O)N2CCCC(Nc3ccc(C)c(C)c3)C2)cc1 (centres undefined) 14.3%
CC(=O)c1ccc(C(=O)N2CCCC(Nc3ccccc3)C2)s1 (centres undefined) 7.53%
CC(=O)c1ccc(C(=O)N2CCCC(Nc3ccc(C(C)C)cc3)C2)s1 (centres undefined) -45.7%
COc1cc(OC)cc(C(=O)NCC2CCCN(C(=O)c3csc(C(C)C)n3)C2)c1 (centres undefined) 8.24%
CC(C)(C)c1ccc(C(=O)NCCCN2CCN(CCCNC(=O)c3ccc(C(C)(C)C)cc3)CC2)cc1 0.51%
COC(=O)C1=C(O)C(C(=O)OC)C(c2ccc(C)cc2)C(C#N)(C#N)C1c1ccc(C)cc1 (centres undefined) 6.45%
COc1ccc(/C=C/C(=O)Nc2cc(C(F)(F)F)ccc2Cl)cc1 0.39%
CCOC(=O)C1=C(C)NC(C)=C(C(=O)OCC)C1c1cccc([N+](=O)[O-])c1 10.8%
O=C(c1cccc(N2CCCC2=O)c1)N1CCN(c2ccccc2)CC1 10.3%
COCCN(C(=O)Cc1coc2cc(C)c(C)cc12)c1c(N)n(Cc2ccccc2)c(=O)[nH]c1=O 0.31%
CCCC(C(=O)N(C)CC(=O)Nc1ccc(N2CCOCC2)cc1)c1ccccc1 (centres undefined) 7.2%
CCNC(=S)N(Cc1cc2c(C)ccc(C)c2[nH]c1=O)C1CCCC1 3.17%
COc1ccc(NC2CCCN(C(=O)CSc3ccncc3)C2)cc1 (centres undefined) 31.3%
COc1ccc(NC2CCCN(C(=O)C3(C)CCCCC3)C2)cc1OC (centres undefined) -45.5%
COc1ccc(NC2CCCN(C(=O)c3ccc4[nH]c(C)c(C)c4c3)C2)cc1OC (centres undefined) 12.8%
Cc1cc(C(=O)N2CCCC(Nc3ccccc3)C2)c2ccc(F)cc2n1 (centres undefined) 12.7%
CSc1nc(C(=O)N2CCCC(Nc3ccc(C)c(C)c3)C2)cs1 (centres undefined) 13.4%
COc1ccc(C(=O)N2CCCC(Nc3ccc(C)c(C)c3)C2)cc1 (centres undefined) 16.9%
Cc1nc(C(=O)N2CCCC(Nc3ccc(C)c(C)c3)C2)cs1 (centres undefined) 13.6%
COc1ccc(C(=O)N2CCCC(Nc3ccc(F)cc3)C2)c(OC)c1 (centres undefined) 5.24%
CC(CC(=O)Nc1ccc(S(=O)(=O)N2CCOCC2)cc1)c1ccccc1 (centres undefined) 3.54%
Cc1cc(Cl)ccc1NC(=S)N1CCN(C(=O)c2ccco2)CC1 5.96%
Cc1ccc(S(=O)(=O)NN=Cc2c(O)ccc3ccccc23)cc1 11.4%
O=C(NCCc1ccccc1)C1CCC(CNS(=O)(=O)c2ccc(F)cc2)CC1 (centres undefined) 6.44%
O=C(CSc1nnc(CNC(=O)c2ccco2)o1)Nc1ccc(F)cc1 -2.84%
Cc1ccc(N/C(CSC(N)=O)=N/S(=O)(=O)c2ccccc2)cc1 4.14%
Cc1cc(C=O)c(C)n1-c1cc(C(F)(F)F)ccc1N1CCOCC1 5.1%
CCn1nc(C)cc1C(=O)N1CCCC(Nc2ccc(C(C)C)cc2)C1 (centres undefined) 9.28%
CCn1nc(CC(C)C)cc1C(=O)N1CCCC(Nc2ccc(F)cc2)C1 (centres undefined) 1.25%
CCN(CC)c1ccc(S(=O)(=O)N2CCOCC2)cc1NC(=O)C1CC1 6.61%
Cc1ncc(S(=O)(=O)C(C)(C)C)c(N)n1 4.93%
O=C(COC(=O)/C=C/c1cccs1)NC(=O)Cc1ccccc1 9.86%
Nc1ccccc1SC/C=C/CSc1ccccc1N 17.8%
Nc1ccccc1SCc1ccccc1 3.68%
CC1(C)CC(=O)C2=C(C1)NC(=O)NC2c1ccc(Cl)cc1 (centres undefined) 9.51%
COc1ccc(NC(=O)C2CC(c3ccc(Cl)cc3)=NO2)cc1OC (centres undefined) -3.14%
COC(=O)C1CCN(C(=O)Cn2nnc(-c3ccccc3)n2)CC1 5.24%
CC(C)/C=C1\CC/C(=C\c2ccc(N(C)C)cc2)C1=O 6.52%
CN(C)c1ccc(/C=C2\CCC/C(=C\c3ccccc3)C2=O)cc1 10.2%
Cc1ccc(S(=O)(=O)N2CCCCC2)cc1NC(=O)CSc1nnc(C2CC2)n1N 4.18%
Cc1cc(C(=O)NCC(=O)OCC(=O)NCCc2ccccc2)ccc1[N+](=O)[O-] -1.11%
COc1ccc(F)cc1C(=O)C1CCCN(Cc2ccc3c(c2)OCCO3)C1 (centres undefined) 4.09%
CC(C)NC(=O)C1CCN(Cc2cccc(OCc3ccccc3)c2)CC1 6.52%
COc1ccc(-c2onc(C)c2-c2cnn(-c3ccccc3)c2)c(O)c1C 5.03%
COc1ccc(-c2n[nH]c(C)c2-c2cnn(-c3ccccc3)c2)c(O)c1C 6.48%
CC(C)(C)NC(=O)COc1coc(CN2CCN(Cc3ccccc3)CC2)cc1=O -6.74%
Cc1ccc(OCC(=O)Nc2ccc(N3CCCC3)cc2)cc1C 7%
Cc1ccc(S(=O)(=O)N2CCOCC2)cc1NC(=O)CN1CCN(C)CC1 4%
Cc1ccc(S(=O)(=O)N(C)C)cc1NC(=O)CN1CCCC1 3.96%
CCN(CC)c1ccc(S(=O)(=O)N2CCOCC2)cc1NC(=O)CN1CCc2ccccc2C1 6.44%
Cc1ccc(S(=O)(=O)N(C)C)cc1NC(=O)CN1CCN(Cc2ccccc2)CC1 1.33%
Cc1ccc(F)cc1NC(=O)CN1CCN(Cc2ccccc2)CC1 -0.43%
CCN(CC)c1ccc(S(=O)(=O)N2CCOCC2)cc1NC(=O)CSc1ccccc1 1.35%
Cc1ccc(OCCNC(=O)c2ccc(C)cc2)cc1 -0.09%
CCN1C(=O)C(NC(C)=O)c2cc(Br)ccc21 (centres undefined) 1.35%
CCOc1ccc(NC(=O)CN(C)C(=O)Cc2n[nH]c(=O)c3ccccc23)cc1OCC 3.38%
COc1ccccc1CN(C)C(=O)c1cccc(S(=O)(=O)N2CCCC2)c1 5.67%
Cc1cccc(C)c1Nc1n[nH]c(=S)s1 13.1%
Cc1cc(C)c(Nc2n[nH]c(=S)s2)cc1C 29.6%
COc1ccccc1N1C(=O)S/C(=C\c2cc(C)n(C)c2C)C1=O -0.75%
N#Cc1ccc[n+](CC(=O)c2ccc(NC(=O)c3ccccc3)cc2)c1 3.28%
c1cc2c3c(cccc3c1)NC1(CCC3(CC1)Nc1cccc4cccc(c14)N3)N2 29.5%
c1cc2c3c(cccc3c1)NC1(CCCC1)N2 -1.27%
COc1cc(OC)cc(N(C(=O)c2ccco2)C(C(=O)NC2CCCC2)c2ccc(N3CCOCC3)cc2)c1 (centres undefined) 3.31%
O=C(NC1CCCC1)C(c1ccncc1)N(C(=O)Cc1cccs1)c1ccc(F)cc1 (centres undefined) -2.61%
ON=C1c2ccccc2-c2ccc(Br)cc21 0.43%
ON=C1c2ccccc2-c2ccc(F)cc21 -0.77%
ON=C1c2ccccc2-c2ccccc21 4.05%
Nc1ccc2c(c1)C(=NO)c1ccccc1-2 14.6%
COCCCNc1nc2nonc2nc1NCCSC -2.05%
Cc1cc(SCc2ccc(Cl)c(Cl)c2)nc(=O)[nH]1 13.6%
CC(C)(C)C(=O)Nc1ccc(C(=O)N/N=C/C2CC3C=CC2C3)cc1 (centres undefined) 8.37%
COC(=O)CNC(=O)C1CCCN1C(=O)CNC(=O)OCc1ccccc1 (stereo not drawn) (Cbz-Gly-[ξP]-Gly-OMe) 7.71%
CC(C)C(C)NC(=O)CN1C(=O)NC2(CCc3ccccc3C2)C1=O (centres undefined) 2.87%
CCC(=O)c1ccc(OCc2ccc(C(=O)c3ccccc3)cc2)cc1 6.28%
COc1cccc(NC(=O)c2sc3nc4n(c(=O)c3c2C)CCC4)c1 -4.45%
O=C(CCC1CCCC1)Nc1cccn(Cc2ccccc2Br)c1=O 2.13%
CCOC(=O)c1cc(C)n(Cc2ccccc2)c1C -2.73%
CCOC(=O)c1sc(=S)n(Cc2ccccc2)c1C 8.11%
Cc1noc(C)c1COc1ccccc1C(=O)NNC(=O)c1ccccc1 11.8%
N#C/C(=N\Nc1cccc(F)c1)C(=N)N1CCCCCC1 15.4%
O=C1c2ccccc2NC(c2ccccc2)N1/N=C/c1ccccc1 (centres undefined) 12.7%
Cc1ccc(/C=N/N2C(=O)c3ccccc3NC2c2ccc(C)cc2)cc1 (centres undefined) 7.64%
